Experimental data taken from PubChem BioAssay AID1159580 (chemical genetic matrix, 2015).
Screen size: about 5,500 compounds; about 2,000 (36%) were called active. Not shown: some 18% with an inconclusive outcome. Rule as the data show it: active = normalized growth mostly below about 0.91 (no sharp cut-off); inconclusive = no clear call, values can overlap the other calls; inactive = mostly above about 0.92. This is one part of the list.

Experiment: chemical genetic growth profiling, strain panel (AID 1159580);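 also: tested at 20 µM; growth read once vehicle control cultures reached saturation at 30 °C; 1 = growth at the plate median or of vehicle wells; lower values mean less growth of the strain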
Settings: S. cerevisiae deletion strains, growth OD

Measured: normalized growth

CC(C)c1ccc(NCC(O)CSc2ccccc2)cc1 (stereo unspecified)
active: locus YHR030C, strain SLT2, stronger effect = lower value 0.655 | locus YKL048C, strain ELM1, stronger effect = lower value 0.731 | locus YLR113W, strain HOG1, stronger effect = lower value 0.405 | locus YPL256C, strain CLN2, stronger effect = lower value 0.621
inactive: locus YAR019C, strain CDC15, stronger effect = lower value 0.956 | locus YBL105C, strain PKC1, stronger effect = lower value 0.957 | locus YBR135W, strain CKS1, stronger effect = lower value 0.952 | locus YBR136W, strain MEC1, stronger effect = lower value 0.952 | locus YBR160W, strain CDC28, stronger effect = lower value 0.966 | locus YDL017W, strain CDC7, stronger effect = lower value 0.969 | locus YDL028C, strain MPS1, stronger effect = lower value 0.955 | locus YDL101C, strain DUN1, stronger effect = lower value 0.951 | locus YDL108W, strain KIN28, stronger effect = lower value 0.943 | locus YDL132W, strain cdc53, stronger effect = lower value 0.948 | locus YDL214C, strain PRR2, stronger effect = lower value 0.808 | locus YDR052C, strain DBF4, stronger effect = lower value 0.974 | locus YDR054C, strain cdc34, stronger effect = lower value 0.947 | locus YDR226W, strain ADK1, stronger effect = lower value 0.983 | locus YDR477W, strain SNF1, stronger effect = lower value 0.805 | locus YER123W, strain YCK3, stronger effect = lower value 0.755 | locus YER133W, strain GLC7, stronger effect = lower value 0.796 | locus YFL009W, strain cdc4, stronger effect = lower value 0.952 | locus YFL029C, strain CAK1, stronger effect = lower value 0.952 | locus YFR003C, strain YPI1, stronger effect = lower value 0.959 | locus YFR019W, strain FAB1, stronger effect = lower value 0.928 | locus YFR028C, strain CDC14, stronger effect = lower value 0.957 | locus YGR040W, strain KSS1, stronger effect = lower value 0.801 | locus YGR052W, strain FMP48, stronger effect = lower value 0.717 | locus YGR092W, strain DBF2, stronger effect = lower value 0.696 | locus YHR079C, strain IRE1, stronger effect = lower value 0.7 | locus YHR082C, strain KSP1, stronger effect = lower value 0.733 | locus YHR205W, strain SCH9, stronger effect = lower value 0.756 | locus YIL147C, strain SLN1, stronger effect = lower value 0.952 | locus YJL095W, strain BCK1, stronger effect = lower value 0.708 | locus YJL128C, strain PBS2, stronger effect = lower value 0.968 | locus YJL157C, strain FAR1, stronger effect = lower value 0.845 | locus YJR016C, strain ILV3, stronger effect = lower value 0.962 | locus YJR066W, strain TOR1 (second series), stronger effect = lower value 0.819 | locus YJR066W, strain TOR1, stronger effect = lower value 0.786 | locus YKL067W, strain YNK1, stronger effect = lower value 0.834 | locus YKL101W, strain HSL1, stronger effect = lower value 0.746 | locus YKL193C, strain SDS22, stronger effect = lower value 0.944 | locus YKL203C, strain TOR2, stronger effect = lower value 0.814 | locus YLR133W, strain CKI1, stronger effect = lower value 0.843 | locus YLR403W, strain SFP1, stronger effect = lower value 0.842 | locus YML070W, strain DAK1, stronger effect = lower value 0.766 | locus YMR001C, strain CDC5, stronger effect = lower value 0.956 | locus YMR205C, strain PFK2 (second series), stronger effect = lower value 0.815 | locus YMR277W, strain FCP1, stronger effect = lower value 0.953 | locus YNL006W, strain LST8, stronger effect = lower value 0.962 | locus YNL020C, strain ARK1, stronger effect = lower value 0.812 | locus YNL161W, strain CBK1, stronger effect = lower value 0.963 | locus YNL183C, strain NPR1, stronger effect = lower value 0.64 | locus YNL207W, strain RIO2, stronger effect = lower value 0.951 | locus YNL222W, strain SSU72, stronger effect = lower value 0.953 | locus YNL307C, strain MCK1 (second series), stronger effect = lower value 0.802 | locus YOL078W, strain AVO1, stronger effect = lower value 0.958 | locus YOL136C, strain PFK27, stronger effect = lower value 0.781 | locus YOR061W, strain CKA2, stronger effect = lower value 0.856 | locus YOR119C, strain RIO1, stronger effect = lower value 0.761 | locus YOR231W, strain MKK1, stronger effect = lower value 0.634 | locus YOR329C, strain SCD5, stronger effect = lower value 0.964 | locus YPL031C, strain PHO85, stronger effect = lower value 0.74 | locus YPL153C, strain RAD53, stronger effect = lower value 0.741 | locus YPL204W, strain HRR25, stronger effect = lower value 0.696 | locus YPL209C, strain IPL1, stronger effect = lower value 0.964 | locus YPR025C, strain CCL1, stronger effect = lower value 0.957 | locus YPR106W, strain ISR1, stronger effect = lower value 0.94 | locus YPR111W, strain DBF20, stronger effect = lower value 0.936 | strain NNK1, stronger effect = lower value 0.913 | strain TSCII, stronger effect = lower value 0.954
